The values that follow come from PMC8384837, “Expanding the binding specificity for RNA recognition by a PUF domain”.

Assay in all cases: yeast three-hybrid, YBZ-1, SC-Leu-His + 0.5 mM 3-AT, 4 days
What all share (conditions): tags: N-Gal4 AD-HA kept; label: inside an RPR1-promoter hybrid RNA with tandem MS2 sites; ssRNA

In one assay the target is PUM1 PUF domain R7-QPR (Homo sapiens, UniProt Q14671 828-1176, S1079Q;N1080P;E1083R). Put shortly:
(§1)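 Repeat regions from input (SC-Leu) and selection (SC-Leu-His + 0.5 mM 3-AT) plates were PCR-amplified and Illumina-sequenced after four days of growth. The cells were strain YBZ-1 with a LexA–MS2 coat fusion and a HIS3 reporter, co-expressing Pumilio-1 PUF domain libraries and matching RNA elements from a centromeric plasmid. The interaction score is the log change in variant frequency from input to selection, taken in log2 with a pseudocount of 1 for absent variants.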

For the next assay, the target named is PUM1 PUF domain R4-DYI (Homo sapiens, UniProt Q14671 828-1176, N971D;H972Y;Q975I). The method, boiled down:
as §1

A further assay concerns the target PUM1 PUF domain R4-NNG (Homo sapiens, UniProt Q14671 828-1176, H972N;Q975G). The method, boiled down: as §1
For the next assay, the target named is PUM1 PUF domain R4-YHA (Homo sapiens, UniProt Q14671 828-1176, N971Y;Q975A). The method, boiled down: as §1
Another assay concerns the target PUM1 PUF domain R5-QRL (Homo sapiens, UniProt Q14671 828-1176, C1007Q;Q1011L). The method, boiled down: as §1
The target of the next assay is PUM1 PUF domain R3-LHH (Homo sapiens, UniProt Q14671 828-1176, C935L;R936H;Q939H). Put shortly:
as §1

The next assay concerns the target PUM1 PUF domain R3-QRA (Homo sapiens, UniProt Q14671 828-1176, C935Q;Q939A). The method, boiled down: as §1
The target of a further assay is PUM1 PUF domain R3-QRV (Homo sapiens, UniProt Q14671 828-1176, C935Q;Q939V). The method, boiled down:
as §1

The target of a further assay is PUM1 PUF domain R5-LYA (Homo sapiens, UniProt Q14671 828-1176, C1007L;R1008Y;Q1011A). Put shortly:
as §1

The target of the next assay is PUM1 PUF domain R4-PFT (Homo sapiens, UniProt Q14671 828-1176, N971P;H972F;Q975T). The method, boiled down: as §1
Sequence of PUM1 PUF domain R4-PFT (Q14671 828-1176 N971P/H972F/Q975T): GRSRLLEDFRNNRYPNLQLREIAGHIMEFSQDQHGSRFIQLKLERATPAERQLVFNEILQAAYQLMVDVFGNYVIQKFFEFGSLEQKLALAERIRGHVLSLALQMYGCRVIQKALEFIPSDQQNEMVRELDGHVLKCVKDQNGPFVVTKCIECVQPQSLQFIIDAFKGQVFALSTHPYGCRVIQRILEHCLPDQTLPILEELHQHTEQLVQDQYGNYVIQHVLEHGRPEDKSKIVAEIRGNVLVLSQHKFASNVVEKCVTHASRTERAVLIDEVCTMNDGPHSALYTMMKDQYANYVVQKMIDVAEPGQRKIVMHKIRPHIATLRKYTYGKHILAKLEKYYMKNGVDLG

Sequence of PUM1 PUF domain R7-QPR (Q14671 828-1176 S1079Q/N1080P/E1083R): as the sequence (Q14671 828-1176 N971P/H972F/Q975T) above, with P144N, F145H, T148Q, S252Q, N253P, E256R counted along it
Sequence of PUM1 PUF domain R3-QRA (Q14671 828-1176 C935Q/Q939A): as the sequence (Q14671 828-1176 N971P/H972F/Q975T) above, with C108Q, Q112A, P144N, F145H, T148Q counted along it
Sequence of PUM1 PUF domain R4-NNG (Q14671 828-1176 H972N/Q975G): as the sequence (Q14671 828-1176 N971P/H972F/Q975T) above, with P144N, F145N, T148G counted along it
Sequence of PUM1 PUF domain R5-LYA (Q14671 828-1176 C1007L/R1008Y/Q1011A): as the sequence (Q14671 828-1176 N971P/H972F/Q975T) above, with P144N, F145H, T148Q, C180L, R181Y, Q184A counted along it
Sequence of PUM1 PUF domain R5-QRL (Q14671 828-1176 C1007Q/Q1011L): as the sequence (Q14671 828-1176 N971P/H972F/Q975T) above, with P144N, F145H, T148Q, C180Q, Q184L counted along it
Sequence of PUM1 PUF domain R3-QRV (Q14671 828-1176 C935Q/Q939V): as the sequence (Q14671 828-1176 N971P/H972F/Q975T) above, with C108Q, Q112V, P144N, F145H, T148Q counted along it
Sequence of PUM1 PUF domain R3-LHH (Q14671 828-1176 C935L/R936H/Q939H): as the sequence (Q14671 828-1176 N971P/H972F/Q975T) above, with C108L, R109H, Q112H, P144N, F145H, T148Q counted along it
Sequence of PUM1 PUF domain R4-YHA (Q14671 828-1176 N971Y/Q975A): as the sequence (Q14671 828-1176 N971P/H972F/Q975T) above, with P144Y, F145H, T148A counted along it
Sequence of PUM1 PUF domain R4-DYI (Q14671 828-1176 N971D/H972Y/Q975I): as the sequence (Q14671 828-1176 N971P/H972F/Q975T) above, with P144D, F145Y, T148I counted along it

Regarding “GGCUAGAACUAGUGGAUCCCCCGGCGCCCGGCGGCUCGAGCCCGGGUAAGUCUAAAUAGUCUGCAUGCCGCCGGGCGCCAUGCCUGCAGGUCGACUCUAGAAAACAUG”, the binding signal in the assay with PUM1 PUF domain R7-QPR was 1.84 log2 enrichment (interaction score).
Turning to “GGCUAGAACUAGUGGAUCCCCCGGCGCCCGGCGGCUCGAGCCCGGGUAAGUGUAUAUAGUCUGCAUGCCGCCGGGCGCCAUGCCUGCAGGUCGACUCUAGAAAACAUG”, the binding signal with PUM1 PUF domain R4-DYI is 6.31 log2 enrichment (interaction score); with PUM1 PUF domain R4-NNG it was 4.95 log2 enrichment (interaction score); with PUM1 PUF domain R4-YHA it was 3.12 log2 enrichment (interaction score).
Regarding “GGCUAGAACUAGUGGAUCCCCCGGCGCCCGGCGGCUCGAGCCCGGGUAAGUGUGAAUAGUCUGCAUGCCGCCGGGCGCCAUGCCUGCAGGUCGACUCUAGAAAACAUG”, in the assay with PUM1 PUF domain R5-QRL, the binding signal is 3.22 log2 enrichment (interaction score).
As to “GGCUAGAACUAGUGGAUCCCCCGGCGCCCGGCGGCUCGAGCCCGGGUAAGUGUACAUAGUCUGCAUGCCGCCGGGCGCCAUGCCUGCAGGUCGACUCUAGAAAACAUG”, the binding signal with PUM1 PUF domain R4-NNG is 1.82 log2 enrichment (interaction score).
Turning to “GGCUAGAACUAGUGGAUCCCCCGGCGCCCGGCGGCUCGAGCCCGGGUAAGUGUAAGUAGUCUGCAUGCCGCCGGGCGCCAUGCCUGCAGGUCGACUCUAGAAAACAUG”, the binding signal in the assay with PUM1 PUF domain R3-LHH is 5.47 log2 enrichment (interaction score); with PUM1 PUF domain R3-QRA, 3.67 log2 enrichment (interaction score); with PUM1 PUF domain R3-QRV, 3.59 log2 enrichment (interaction score).
In the case of “GGCUAGAACUAGUGGAUCCCCCGGCGCCCGGCGGCUCGAGCCCGGGUAAGUGUUAAUAGUCUGCAUGCCGCCGGGCGCCAUGCCUGCAGGUCGACUCUAGAAAACAUG”, the binding signal with PUM1 PUF domain R5-LYA is 3.15 log2 enrichment (interaction score).
In the case of “GGCUAGAACUAGUGGAUCCCCCGGCGCCCGGCGGCUCGAGCCCGGGUAAGUUUAAAUAGUCUGCAUGCCGCCGGGCGCCAUGCCUGCAGGUCGACUCUAGAAAACAUG”, in the assay with PUM1 PUF domain R7-QPR, the binding signal was 5.06 log2 enrichment (interaction score).
Turning to “GGCUAGAACUAGUGGAUCCCCCGGCGCCCGGCGGCUCGAGCCCGGGUAAGUGUAAAUAGUCUGCAUGCCGCCGGGCGCCAUGCCUGCAGGUCGACUCUAGAAAACAUG”, the binding signal in the assay with PUM1 PUF domain R4-PFT is 5.31 log2 enrichment (interaction score); with PUM1 PUF domain R5-LYA, 3.54 log2 enrichment (interaction score); with PUM1 PUF domain R5-QRL, 3.37 log2 enrichment (interaction score).
Consider “GGCUAGAACUAGUGGAUCCCCCGGCGCCCGGCGGCUCGAGCCCGGGUAAGUGUAAUUAGUCUGCAUGCCGCCGGGCGCCAUGCCUGCAGGUCGACUCUAGAAAACAUG”, for which the values for the binding signal with PUM1 PUF domain R3-QRA and with PUM1 PUF domain R3-QRV were 2.85 log2 enrichment (interaction score) and 2.73 log2 enrichment (interaction score), respectively.
